# According to the supplement of paper PMC8728848:
# Only a selection was taken, and the strongest signals are over-represented in it overall.
# B1: PX14343E-bfa-545-24-545 (Bacteroides fragilis) (protein)
# chain: LDRYPQEELSDGSFWKTPDDANKVVSDLYGYLSTWDQDNDINSDNATMGIKWAAGNVSKGIYDPADQGWSGDYANVRQCNLILSKIDEIPDYPEADKTKALGQVYFFRAYIYFNLIRSFGDVPYIDKPLDLKDMEGITRMPRAEVYEKIMADFDKAIAALPTEWGASDYGRVTKGAAMAMKARAALYYGNWDTAATEAKNVMDLGLYELYDKDNTGKYAELFWEKADGCDEFILVTQFNYPDKTHYLMGWECFPTKGWGGMNPTQSLVDAFEDSEGAPISKSKIYDPTDPFKNRDPRLEVDILHDGEEMYGVTIKVAPLASSGSTGINQHNDATETGYYGQKWLDPSLDPLSDGWNMGKDWVHIRYAEVLLTYAEAKNELQGLDPEAFDAVNQVRRRVGMPELQNTDPSKPTYCATQDDLRQRIRNEWRVEFCLEGGKRMWDIRRWGIAKDVLNAPFEGLKYKIVDNPNDPDKKVDGGKMCILYQGDPIILSGSRYSDNNYLFPVPQSEIDLNPALTQNPGY
# Key:
# Assay in all cases: glycan array binding signal (z-score within array); higher = stronger binding
# Conditions in all cases: glycan notation: IUPAC condensed, linker removed
# [1] = molecular target: Fuc(a1-2)Gal(b1-3)GalNAc(b1-3)Gal(a1-4)Gal(b1-4)Glc
# How it was run: (§1)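 Glycan array data came from 3228 arrays in the Consortium for Functional Glycomics database, and only arrays with an available protein sequence were kept. Glycan names were put into IUPAC-condensed notation, and columns mapping to the same glycan were averaged. The binding signal is a within-array Z-score, averaged across arrays of one protein sequence run at different concentrations or buffers and across linkers. A negative Z-score can be read as non-binding.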
# [2] = molecular target: Fuc(a1-2)Gal(b1-4)GlcNAc(b1-2)[Fuc(a1-2)Gal(b1-4)GlcNAc(b1-4)]Man(a1-3)[Fuc(a1-2)Gal(b1-4)GlcNAc(b1-2)Man(a1-6)]Man(b1-4)GlcNAc(b1-4)GlcNAc
# How it was run: as §1
# [3] = molecular target: Fuc(a1-2)Gal(b1-4)[Fuc(a1-3)]GlcNAc
# How it was run: as §1
# [4] = molecular target: Fuc(a1-2)Gal(b1-4)[Fuc(a1-3)]GlcNAc(b1-2)Man(a1-3)[Fuc(a1-2)Gal(b1-4)[Fuc(a1-3)]GlcNAc(b1-2)Man(a1-6)]Man(b1-4)GlcNAc(b1-4)[Fuc(a1-6)]GlcNAc
# How it was run: as §1
# [5] = molecular target: Fuc(a1-2)[Gal(a1-3)]Gal(b1-3)GalNAc(b1-3)Gal(a1-4)Gal(b1-4)Glc
# How it was run: as §1
# [6] = molecular target: Fuc(a1-2)[Gal(a1-3)]Gal(b1-4)GlcNAc
# How it was run: as §1
# [7] = molecular target: Fuc(a1-2)[GalNAc(a1-3)]Gal(b1-4)GlcNAc(b1-3)GalNAc
# How it was run: as §1
# [8] = molecular target: Fuc(a1-2)[GalNAc(a1-3)]Gal(b1-4)GlcNAc(b1-6)GalNAc
# How it was run: as §1
# [9] = molecular target: Fuc(a1-3)[Gal(b1-4)]GlcNAc(b1-2)Man(a1-3)[Fuc(a1-3)[Gal(b1-4)]GlcNAc(b1-2)Man(a1-6)]Man(b1-4)GlcNAc(b1-4)GlcNAc
# How it was run: as §1
# [10] = molecular target: Fuc(a1-3)[Gal(b1-4)]GlcNAc(b1-3)GalNAc
# How it was run: as §1
# [11] = molecular target: Gal(a1-3)Gal(b1-3)[Fuc(a1-4)]GlcNAc(b1-2)Man(a1-3)[Gal(a1-3)Gal(b1-3)[Fuc(a1-4)]GlcNAc(b1-2)Man(a1-6)]Man(b1-4)GlcNAc(b1-4)GlcNAc
# How it was run: as §1
# [12] = molecular target: Gal(a1-3)Gal(b1-4)GlcNAc(b1-2)Man(a1-3)[Gal(a1-3)Gal(b1-4)GlcNAc(b1-2)Man(a1-6)]Man(b1-4)GlcNAc(b1-4)GlcNAc
# How it was run: as §1
# [13] = molecular target: Gal(a1-3)Gal(b1-4)[Fuc(a1-3)]GlcNAc(b1-2)Man(a1-3)[Gal(a1-3)Gal(b1-4)[Fuc(a1-3)]GlcNAc(b1-2)Man(a1-6)]Man(b1-4)GlcNAc(b1-4)GlcNAc
# How it was run: as §1
# [14] = molecular target: Gal(a1-4)Gal(b1-3)GlcNAc(b1-2)Man(a1-3)[Gal(a1-4)Gal(b1-3)GlcNAc(b1-2)Man(a1-6)]Man(b1-4)GlcNAc(b1-4)GlcNAc
# How it was run: as §1
# [15] = molecular target: Gal(b1-3)GlcNAc(b1-2)Man(a1-3)[Gal(b1-3)GlcNAc(b1-2)Man(a1-6)]Man(b1-4)GlcNAc(b1-4)GlcNAc
# How it was run: as §1
# [16] = molecular target: Gal(b1-3)GlcNAc(b1-3)Gal(b1-4)GlcNAc
# How it was run: as §1
# [17] = molecular target: Gal(b1-3)[Neu5Ac(a2-6)]GlcNAc(b1-4)Gal(b1-4)Glc
# How it was run: as §1
# [18] = molecular target: Gal(b1-4)GlcNAc(b1-3)Gal(b1-4)GlcNAc(b1-2)[Gal(b1-4)GlcNAc(b1-3)Gal(b1-4)GlcNAc(b1-6)]Man(a1-6)[Gal(b1-4)GlcNAc(b1-3)Gal(b1-4)GlcNAc(b1-2)Man(a1-3)]Man(b1-4)GlcNAc(b1-4)[Fuc(a1-6)]GlcNAc
# How it was run: as §1
# [19] = molecular target: Gal(b1-4)GlcNAc(b1-3)Gal(b1-4)GlcNAc(b1-3)Gal(b1-4)GlcNAc(b1-2)Man(a1-3)[Gal(b1-4)GlcNAc(b1-3)Gal(b1-4)GlcNAc(b1-3)Gal(b1-4)GlcNAc(b1-2)Man(a1-6)]Man(b1-4)GlcNAc(b1-4)GlcNAc
# How it was run: as §1
# [20] = molecular target: Gal(b1-4)GlcNAc(b1-3)Gal(b1-4)GlcNAc(b1-3)Gal(b1-4)GlcNAc(b1-2)[Gal(b1-4)GlcNAc(b1-3)Gal(b1-4)GlcNAc(b1-3)Gal(b1-4)GlcNAc(b1-6)]Man(a1-6)[Gal(b1-4)GlcNAc(b1-3)Gal(b1-4)GlcNAc(b1-3)Gal(b1-4)GlcNAc(b1-2)Man(a1-3)]Man(b1-4)GlcNAc(b1-4)[Fuc(a1-6)]GlcNAc
# How it was run: as §1
# [21] = molecular target: Gal(b1-4)GlcNAc(b1-3)Gal(b1-4)GlcNAc(b1-3)Gal(b1-4)GlcNAc(b1-3)Gal(b1-4)GlcNAc(b1-2)Man(a1-3)[Gal(b1-4)GlcNAc(b1-3)Gal(b1-4)GlcNAc(b1-3)Gal(b1-4)GlcNAc(b1-3)Gal(b1-4)GlcNAc(b1-2)Man(a1-6)]Man(b1-4)GlcNAc(b1-4)[Fuc(a1-6)]GlcNAc
# How it was run: as §1
# [22] = molecular target: Gal(b1-4)GlcNAc(b1-3)Gal(b1-4)GlcNAc(b1-3)[Gal(b1-4)GlcNAc(b1-3)Gal(b1-4)GlcNAc(b1-6)]GalNAc
# How it was run: as §1
# [23] = molecular target: Gal(b1-4)GlcNAc(b1-6)[Gal(b1-4)GlcNAc(b1-3)]GalNAc
# How it was run: as §1
# [24] = molecular target: Gal6S(b1-4)GlcNAc6S
# How it was run: as §1
# [25] = molecular target: GalNAc(b1-3)GlcNAc
# How it was run: as §1
# [26] = molecular target: GalNAc(b1-4)GlcNAc(b1-2)Man(a1-3)[GalNAc(b1-4)GlcNAc(b1-2)Man(a1-6)]Man(b1-4)GlcNAc(b1-4)GlcNAc
# How it was run: as §1
# [27] = molecular target: Glc(b1-4)Glc
# How it was run: as §1
binder,measurement,setting,value
B1,glycan array binding signal (z-score),[1],-0.281
same,glycan array binding signal (z-score),[2],-0.211
same,glycan array binding signal (z-score),[3],-0.665
same,glycan array binding signal (z-score),[4],0.859
same,glycan array binding signal (z-score),[5],-0.61
same,glycan array binding signal (z-score),[6],-0.855
same,glycan array binding signal (z-score),[7],-0.508
same,glycan array binding signal (z-score),[8],0.103
same,glycan array binding signal (z-score),[9],4.63
same,glycan array binding signal (z-score),[10],1.3
same,glycan array binding signal (z-score),[11],2.95
same,glycan array binding signal (z-score),[12],4.55
same,glycan array binding signal (z-score),[13],3.48
same,glycan array binding signal (z-score),[14],2.18
same,glycan array binding signal (z-score),[15],0.652
same,glycan array binding signal (z-score),[16],-0.675
same,glycan array binding signal (z-score),[17],-0.838
same,glycan array binding signal (z-score),[18],1.62
same,glycan array binding signal (z-score),[19],3.79
same,glycan array binding signal (z-score),[20],4.56
same,glycan array binding signal (z-score),[21],2.87
same,glycan array binding signal (z-score),[22],2.88
same,glycan array binding signal (z-score),[23],-0.034
same,glycan array binding signal (z-score),[24],-0.429
same,glycan array binding signal (z-score),[25],0.169
same,glycan array binding signal (z-score),[26],1.25
same,glycan array binding signal (z-score),[27],0.195
